Laboratory results: PubChem BioAssay (NCI)
This is part of a sample that, as a whole, favours compounds with a hit. Of some 83,000 tested, about 20% had one in any assay.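 Results are percent growth after 48 hours of single-concentration exposure. 100 means growth as in untreated cells, lower positive values show inhibition; negative values down to -100 show cell death.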 A number with no mark means an inactive call. Active and inactive are the calls of the source. How the source made its calls: active means growth percent below 10; inactive means the rest.

How the values were obtained:
Assay in all cases: NCI-60 one-dose screen, 48 h (100 = growth as untreated, 0 = no growth, -100 = all killed)
Details in all cases: 10 µM unless noted
SK-MEL-2 melanoma = test system: SK-MEL-2 melanoma
EKVX NSCLC = test system: EKVX NSCLC
SN12C renal = test system: SN12C renal
UO-31 renal = test system: UO-31 renal
TK-10 renal = test system: TK-10 renal
ACHN renal = test system: ACHN renal
CAKI-1 renal = test system: CAKI-1 renal
A498 renal = test system: A498 renal
MOLT-4 leukemia = test system: MOLT-4 leukemia
CCRF-CEM leukemia = test system: CCRF-CEM leukemia

SMILES	growth (SK-MEL-2 melanoma)	growth (EKVX NSCLC)	growth (SN12C renal)	growth (UO-31 renal)	growth (TK-10 renal)	growth (ACHN renal)	growth (CAKI-1 renal)	growth (A498 renal)	growth (MOLT-4 leukemia)	growth (CCRF-CEM leukemia)
CC1(C)N=C(N)N=C(N)N1c1cc(Cl)ccc1Cl	19.5%	99.7%	90.4%	91%	94%	-25.2% (active)	9.84% (active)	83.8%	71.1%	
C=CC(=O)Nc1cccc(Oc2nccc(Nc3nnc(-c4ccc(Br)cc4)s3)n2)c1	110%	101%	99.2%	78.9%	152%	100%	81.2%		100%	87.3%
OC1(c2ccccc2)c2ccccc2N(c2ccccc2)c2ccc(Cl)cc21 (configuration not stated)	-72.1% (active)	-81.8% (active)	-81.6% (active)	-95% (active)	-95.5% (active)	-99.5% (active)	-9.02% (active)		1.26% (active)	-13% (active)
COc1cc2ncnc(Nc3ccc(F)c(Cl)c3)c2cc1OCC(=O)N1CCOCC1	87.1%	63.3%	80.3%	52.4%	20.8%	31.9%	48.4%		91.5%	91.6%
O=C(NCCN1CCOCC1)OCc1ccc2c(Cl)cc(Cl)c(O)c2n1	78.1%	89.6%	64.4%	25.5%	96.4%	37.3%	47.1%	106%	57.9%	
Cc1ccc(O)c(NC(=O)c2cccc(Nc3ccnc(C(F)(F)F)c3)c2)c1	82.7%	41.7%	39.9%	29.3%	92.2%	57.8%	41.6%	96.1%	-4.89% (active)	
Cc1ccc(S(=O)(=O)OC[C@]23CCC(C)(C)C[C@H]2C2=CC[C@@H]4[C@@]5(C)CCCNC(C)(C)[C@@H]5CC[C@@]4(C)[C@]2(C)CC3)cc1	102%	83%	46.4%	60.2%	73%	48.6%	41.9%	95.4%	12.9%	
CN(C)CCC(=O)C1CC1	111%	111%	98.9%	75.9%	113%	103%	102%		96.9%	103%
COc1cc2c(c(OC)c1OC)C(=O)CC(c1cccc(C(=O)Nc3ccc(C#N)cc3)c1)O2 (configuration not stated)	74.6%	80.2%	72.1%	52%	92.3%	79.4%	71.6%		20%	25%
O=c1ccc2ccc(OCCN3CCCCC3)cc2o1	101%	101%	95.9%	80.8%	104%	104%	104%		7.74% (active)	0.515% (active)
COc1ccc(C/C(C)=C(\c2ccc(Cl)cc2)c2ccc(OCCN3CCCC3)cc2)cc1	96.8%	96.7%	82.7%	66.3%	87.6%	94.8%	83.4%	110%	44.6%	
COc1ccc(C(c2cc(OC)c(OC)c(OC)c2)N2CCCCC2)cc1 (configuration not stated)	22%	59.1%	54.3%	48.8%	57.6%	50.9%	29.2%	7.32% (active)	31.5%	
COc1cc2c(c(OC)c1OC)C(=O)CC(c1cccc(C(=O)Nc3ccccc3Br)c1)O2 (configuration not stated)	87.7%	99.1%	80%	70.2%	94.2%	89.7%	84.6%	91%	68.6%	
CCCC(=O)NC(c1ccc2c(c1)OCO2)c1cc(Cl)c2cccnc2c1O (configuration not stated)	58.7%	30.1%	38.1%	-8.37% (active)	37.6%	18.1%	18.1%	43.6%	16.6%	
COc1cccc(-c2cn3nc(-c4cn(C)c5ccccc45)sc3n2)c1	102%	85.9%	92%	71.7%	105%	104%	82.6%		87.5%	92%
COc1ccc(Nc2ncc(I)c(NCCCNC(=O)C3CCC3)n2)cc1	35.5%	21.9%	19.8%	-94.1% (active)	-14.5% (active)	-21% (active)	0.394% (active)	-51.4% (active)	10.5%	
[N-]=[N+]=NCC1OC(n2cnc3c(NC(=O)Nc4ccccc4)ncnc32)C2OC(=O)CC12 (configuration not stated)	90.7%	104%	118%	78.8%	101%	101%	101%		84.6%	91.7%
Clc1ccc2nn3c4ccccc4c(OCCN4CCOCC4)nc3c2c1	112%	84.3%	87.9%	49.2%	84.8%	70.7%	50.4%	3.87% (active)	95.3%	
COC1C(O)CC(OC2CC(OC3CC(O[C@@H]4C(=O)c5c(cc6cc(OC7CC(OC8CC(O)C(O)C(C)O8)C(O)C(C)O7)c(C)c(O)c6c5O)CC4[C@H](OC)C(=O)O)OC(C)C3O)OC(C)C2O)OC1C (some centres not stated)	-34.2% (active)	40.4%	20.7%	1.52% (active)	34.1%	2.86% (active)	18.1%		27.2%	46.1%
Cc1c(C(C)(C)O)cn2ncnc(Oc3ccc(NC(=O)Nc4ccc(Cl)c(C(F)(F)F)c4)c(F)c3)c12	94.7%	56.3%	57.6%	69.9%	85.1%	39.5%	47.9%	29.5%	32.2%	
CC(C)(C)CC(C)(C)Nc1c(-c2c(O)c3ccccc3oc2=O)nc2sc3ccccc3n12	66.2%	26.6%	51%	16%	32.3%	33.7%	23.5%		28.5%	23.4%
O=C(CCCCCCCC(=O)N1CCCCC1)N1CCCCC1	103%	100%	99.4%	71.4%	97.3%	97.8%	89.4%		126%	116%
Cc1ccc(S(=O)(=O)c2nc(-c3ccccc3)oc2SCC(N)=O)cc1	94.3%	95.8%	106%	85.5%	85.7%	99.5%	87.3%		90.6%	102%
O=C(c1c[nH]c2ccccc12)c1n[nH]c(=S)n1-c1ccc([N+](=O)[O-])cc1	86.4%	94.6%	92.8%	75.2%	117%	96.1%	85.4%	87.9%	86%	
CC(=O)O[C@H]1CC[C@]2(C)[C@H]3CC=C4[C@@H]5CC(C)(C)CC[C@]5(C(=O)N5CCN(CCC#N)CC5)CC[C@@]4(C)[C@]3(C)CC[C@H]2C1(C)C	68.7%	65.8%	53.4%	30.2%	54.1%	28.2%	35.1%	5.98% (active)	19.7%	
Cc1nc2ccccc2c(/C=C/c2ccc(F)cc2)c1C(=O)/C=C/c1ccccc1	14.2%	38.2%	22.2%	27.4%	23.2%	11.6%	24.7%	55.5%	4.66% (active)	
CN(C)c1ccc([C@@H](C(=O)Nc2cccc([N+](=O)[O-])c2)N(C(=O)c2cc3ccccc3[nH]2)c2cccc([N+](=O)[O-])c2)cc1	113%	90.7%	97.8%	67.6%	117%	93.3%	92.5%	70.5%	92%	
CCOC(=O)C#Cc1c(C(=O)OCC)nnn1[C@@H]1O[C@H](COC)[C@@H](OC)[C@H]1OC	92%	107%	82.5%	29.2%	11.1%	-35.3% (active)	-91.2% (active)	99.1%	58.6%	
